# Assay results published in PubChem BioAssay (NCI).
# Compounds without any hit were thinned out: in the full panel of roughly 83,000, 20% have a hit.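 96-well plates, one dose, 48 hours. Percent growth reported; active if below 10.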 A number with no mark means an inactive call. Activity calls are given as the source filed them.
# Tests used:
# Assay in all cases: NCI-60 one-dose screen, 48 h (100 = growth as untreated, 0 = no growth, -100 = all killed)
# Conditions in all cases: 10 µM unless noted
# NCI-H23 lung = tested on: NCI-H23 lung
# NCI-H226 lung = tested on: NCI-H226 lung
# NCI-H322M lung = tested on: NCI-H322M lung
# HOP-62 NSCLC = tested on: HOP-62 NSCLC
# NCI-H460 lung = tested on: NCI-H460 lung
# HOP-92 NSCLC = tested on: HOP-92 NSCLC
# NCI-H522 lung = tested on: NCI-H522 lung
# 786-0 renal = tested on: 786-0 renal
# COLO 205 colon = tested on: COLO 205 colon
# A549/ATCC NSCLC = tested on: A549/ATCC NSCLC
Structure (SMILES),growth (NCI-H23 lung),growth (NCI-H226 lung),growth (NCI-H322M lung),growth (HOP-62 NSCLC),growth (NCI-H460 lung),growth (HOP-92 NSCLC),growth (NCI-H522 lung),growth (786-0 renal),growth (COLO 205 colon),growth (A549/ATCC NSCLC)
O=C(CC1(O)C(=O)N(Cc2ccccc2)c2ccc(Cl)cc21)c1ccc(C(=O)NCC2CCC3(CC2)OOC2(CCCCC2)OO3)cc1 (stereo not given),-67% (active),-41.3% (active),64.2%,-65.3% (active),-47.2% (active),-73.2% (active),-26.7% (active),-73.6% (active),-66.5% (active),
COC(=O)C1CCC(NC(=O)c2csc([C@@H](C[C@H](C(C)C)N(C)C(=O)[C@@H](NC(=O)[C@H]3CCCCN3C)C(C)C)OC(C)=O)n2)CC1 (stereo not given in full),32%,17%,47.8%,7.46% (active),6.14% (active),32.2%,-25% (active),13%,-71.1% (active),
CC(=O)Nc1ccc(NC(=O)c2ccc([As](O)O)cc2)cc1,103%,116%,118%,131%,104%,112%,-2.06% (active),107%,108%,
C[C@@H]1O[C@@H](O[C@H]2C[C@@H](O)[C@]3(CO)C4C(CC[C@]3(O)C2)[C@@]2(O)CC[C@H](C3=CC(=O)OC3)[C@@]2(C)C[C@H]4O)[C@H](O)[C@H](O)[C@H]1O (stereo not given in full),-67.1% (active),-72.3% (active),-64.5% (active),-99.5% (active),-75.9% (active),-0.733% (active),-54.4% (active),-95.3% (active),-84.2% (active),
CC(=O)OCc1cc[c]([Hg][Cl])o1,58.8%,81.5%,98.7%,91.4%,84.9%,53.8%,-53.6% (active),24.5%,-1.94% (active),73.9%
C/C(=C\c1ccn(-c2ccc(N)cc2C(F)(F)F)n1)[C@@H]1C[C@@H]2O[C@]2(C)CCC[C@H](C)[C@H](O)[C@@H](C)C(=O)C(C)(C)[C@@H](O)CC(=O)O1,19.9%,59.4%,23.4%,24.5%,9.25% (active),57%,0.465% (active),16.4%,-6.04% (active),
COC(=O)[C@@H](C)C[C@H](Cc1ccccc1)NC(=O)c1csc([C@@H](C[C@H](C(C)C)N(C)C(=O)[C@H](C)NC(=O)[C@H]2CCCN2C)OC(C)=O)n1,60.8%,68.2%,63.7%,63.6%,30.9%,37.6%,-10.7% (active),45%,22.8%,
CC(=O)OCC1O[C@@H]([S-])C(OC(C)=O)[C@H](OC(C)=O)[C@@H]1OC(C)=O.[Au+].c1ccc(CN2[CH-]N(Cc3ccccc3)C(c3ccccc3)=C2c2ccccc2)cc1,28.5%,72.5%,82.7%,92.8%,62%,-7.44% (active),-47.6% (active),40.1%,13.8%,
COC1CC2c3ccccc3C1C(C)=[N+]2C (stereo not given),89.3%,90.8%,99.5%,110%,106%,98.7%,79.8%,98.9%,120%,
O=C(NCCN1CC1)C(=O)NCCN1CC1,90.5%,87.4%,102%,84.5%,58%,103%,62.7%,98.3%,88.7%,
O=C(CC1(O)C(=O)Nc2ccccc21)c1ccc(C(=O)NCC2CCC3(CC2)OOC2(CCCCC2)OO3)cc1 (stereo not given),50.4%,63.6%,88.9%,63.8%,77.1%,-53.6% (active),54.9%,-34% (active),80%,
Nc1ccc2c(c1)oc1ccccc12,97.3%,93.1%,102%,103%,111%,89.4%,95.9%,95.7%,123%,
CC1(C)C(C(=O)c2cn(CCCCF)c3ccccc23)C1(C)C,85.4%,82.1%,112%,92.9%,103%,98%,56.9%,99.3%,99.5%,
CCCCN1CCCC[C@@H]1C(=O)N[C@H](C(=O)N(C)[C@H](C[C@@H](OC(C)=O)c1nc(C(=O)NC2CCC(C(=O)OC)CC2)cs1)C(C)C)C(C)C (stereo not given in full),48.4%,71.8%,40.5%,23%,9.59% (active),37%,-11.8% (active),36.7%,7.59% (active),
Fc1ccc2c(c1)c(-c1nc(-c3c[nH]c4ncccc34)cs1)cn2CCN1CCOCC1,60%,49.2%,77.2%,39.3%,59.8%,18.8%,44.5%,71.6%,38.4%,
C[CH2][Sn]([Cl])([Cl])[CH2]C.Oc1ccccc1C=NCCN=Cc1ccccc1O,103%,99.1%,101%,99.2%,107%,95.2%,9.48% (active),116%,116%,
